Rows were chosen to be rich in hits. Some 8.1% of all compounds tested hit in one or more screens of this group.
SW480 rereplic: inducers of DNA re-replication in SW480 colon cancer cells; 1.8% of 340,000 active; SW480 DNA re-replication, Hoechst DNA content imaging, 48 h; AID 624297; Potency, µM (series often up to 46.1 µM), without a hit: top-dose re-replication activation, usual class: activators; further: % of control where 0% means no effect; nearly all actives have a fitted effect of over 55% in size
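Image-based DNA-content assay: after two days of treatment, nuclei were labelled with the DNA dye Hoechst and imaged, and hits were compounds raising the count of nuclei showing high fluorescence intensity.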
KB-3-1 cytotox: kills parental KB-3-1 adenocarcinoma cells. KB-3-1 viability, CellTiter-Glo ATP luminescence, 72 h. Potency, µM (highest dose often 46.1 µM), most hits filed as cytotoxic. 1.4% of 400,000 active. AID 1347075; further: on the % scale 0 is the no-effect control and ±100 the full control effect; nearly all actives have a fitted effect of over 60% in size
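Viability of parental KB-3-1 cells, measured by CellTiter-Glo luminescence, followed a 72 h incubation at 37 °C with pinned compounds in phenol-red-free DMEM containing 10% FBS.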
MCF10A rerep: inducers of DNA re-replication in MCF 10A breast cells; Potency, µM (titrated, usually from 46.1 µM), without a hit: at the top dose activity, positive = re-replication, hits mostly activators; MCF 10A DNA re-replication, Hoechst nuclear intensity, 48 h; 2.9% of 350,000 active; further: % of control where 0% means no effect; nearly all actives have a fitted effect of over 50% in size
ELG1 DNA repair: ELG1-dependent DNA repair inhibition | AID 504467 | HEK293T ELG1-luciferase reporter, luminescence, 16 h; DNA damage induced by 5-fluorouridine | Potency, µM (doses to about 46.1 µM), without a hit: at the highest dose activity change, negative = inhibition, hits mostly inhibitors | 2.3% of 330,000 active; further: on the % scale 0 is the no-effect control and ±100 the full control effect; nearly all actives have a fitted effect of over 55% in size
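HEK293T cells expressing luciferase-tagged ELG1 (2,000/well) received 5-Fluorouridine plus compound or DMSO for 16 hr at 37 °C. Luciferase was read by ONE-Glo luminescence after 30 min at room temperature.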
KB-V1 cytotox: KB-V1 MDR subline cytotoxicity | KB-V1 MDR cells viability, CellTiter-Glo, 72 h | Potency, µM (highest dose often 46.1 µM), hits mostly cytotoxic | 3.4% of 400,000 active | AID 1347076; further: on the % scale 0 is the no-effect control and ±100 the full control effect; nearly all actives have a fitted effect of over 60% in size
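Drug-selected KB-V1 cells, grown in DMEM lacking phenol red with 10% FBS, receive compound titrations; after three days at 37 degrees C, surviving cell ATP is quantified by CellTiter-Glo luminescence and responses normalized and curve-fitted.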
The depositor's hits bear a star; i = inactive; u = inconclusive; x = not tested or not shown; [ ] = remark or other dose. The call rests on the fitted dose curve; in most records, active means well fitted curve in the direction sought with a large enough effect; inconclusive means small, poorly fitted or top-dose-only effect, or another doubt; inactive means no such curve, though single readings can be large; an effect the other way counts as inactive or inconclusive. Potency means the concentration at half of the fitted maximal effect.

SMILES	SW480 rereplic	KB-3-1 cytotox	MCF10A rerep	ELG1 DNA repair	KB-V1 cytotox
COC(=O)c1ccc(/C=C/C(=O)c2cccc(OC)c2)cc1	u	i	u	u	i
COC(=O)c1ccc2c(=O)n(CCN3CCOCC3)c(SCC(=O)C(C)(C)C)nc2c1	1.4%	i	-0.1%	u	10.3µM*
Cc1ccccc1CNC(=O)c1ccc2c(c1)c(C)c(C)n2C	x	i	x	x	i
O=C(Cn1c(=O)c(=O)n(Cc2ccccc2)c2ccc(Cl)cc21)Nc1cccc(F)c1	-47.2%	i	11.4%	-3.7%	13µM*
CCC(C)NC(=O)c1c(N)n(/N=C/c2cccnc2)c2nc3ccccc3nc12 (stereo not drawn)	5.8µM*	u	2.06µM*	11.6µM*	u
CCOc1ccc(NC(=O)CSc2nc(C3CC3)nc3ccccc23)cc1	7.4%	i	-0.4%	4.2%	i
COc1ccc(C(=O)NC2CC(C)(C)Cc3c2cnn3-c2ccccc2C)c(OC)c1OC (stereo not drawn)	15.8%	i	u	u	i
OCCN1CCN(c2ncnc3sc(-c4ccccc4)cc23)CC1	14.2%	i	u	u	i
CCN(CC)S(=O)(=O)c1ccc(Cl)c(C(=O)NCC2CCCO2)c1 (stereo not drawn)	-8.3%	i	-2.3%	-0.8%	i
CC(C)NC(=O)N1CC(c2ccccc2)C(c2ccc(Cl)cc2)=N1 (stereo not drawn)	9.5%	i	-2.7%	-24.4%	u
O=C(NC1CCCCC1)C(c1ccncc1)N(Cc1ccccc1)C(=O)c1ccc(-c2ccccc2)[nH]1 (stereo not drawn)	u	u	u	-29.7%	23.1µM*
Cc1cc(CNC(=O)Cc2ccccc2)c2ccccc2n1	2.3%	i	0.8%	u	u
O=C(NCCc1ccccn1)c1cncc(Br)c1	72.1%	i	3.4%	u	i
C/C(=N/NC(=O)c1nnn(-c2nonc2N)c1-c1ccccc1)c1ccc2c(c1)OCO2	-16.4%	i	-1.4%	-28.1%	i
CCN(CC)S(=O)(=O)c1ccc(Cl)c(C(=O)NCc2ccco2)c1	-35.7%	i	1.5%	-13.1%	i
Cc1ccc(NC(=O)Cn2c(=O)n(Cc3ccco3)c(=N)c3c4c(sc32)COC(C)(C)C4)cc1	-2.1%	i	-1.4%	u	i
CCOC(=O)N/N=C/c1ccc(N2CCOCC2)s1	5.3%	i	-0.8%	u	u
CN1CCN(c2ccc(Nc3c4ccccc4nc4ccccc34)cc2)CC1	x	14.6µM*	x	x	23.1µM*
Nc1ccncc1N	u	20.6µM*	u	9.8%	u
COc1ccc(C(=O)N/N=C(\c2ccccc2)c2ccccn2)cc1	u	i	u	u	0.651µM*
Cc1c(C(c2cc(O)ccc2O)c2c(C)n(C)n(-c3ccccc3)c2=O)c(=O)n(-c2ccccc2)n1C	13.1%[1.84 µM]	i	-33.5%	x	i
Cn1nc(CC(=O)Nc2cccc3ncccc23)c2ccccc2c1=O	3.6%	i	u	7.31µM*	u
Cc1cccc(C)c1-n1nnnc1C(c1ccnc2ccccc12)N1CCN(c2ccccc2F)CC1 (stereo not drawn)	x	u	x	x	16.4µM*
CCOCCCNC(=S)N1CCN(c2nc(-c3ccccc3)cs2)CC1	0.3%	i	u	u	u
CCCc1nc2ccc(NC(=O)c3cccs3)cc2c(=O)n1Cc1ccc(Cl)cc1	-2.9%	i	13.0%	16.4µM*	i
SMILES	SW480 rereplic	KB-3-1 cytotox	MCF10A rerep	ELG1 DNA repair	KB-V1 cytotox
Cc1c(C(=O)NC2CCN(Cc3ccccc3)C2)oc2c(Cl)cccc12 (stereo not drawn)	u	i	16.4µM*	2.4%	i
c1ccc(CCNc2ncnc3c2cnn3-c2ccccc2)cc1	18.4µM*	i	u	u	i
COc1ccc(N2CCN(c3ncnc4sc(C(=O)NCC5CCCO5)c(C)c34)CC2)cc1 (stereo not drawn)	-0.5%	i	u	u	u
Cc1nn(C)c(Cl)c1NC(=O)OCc1ccc(F)cc1	17.8%	i	-185.4%[0.0737 µM]	u	i
CCCC(=O)NC(c1ccc(OC)c(OC)c1)c1c(O)ccc2ccccc12 (stereo not drawn)	-0.4%	i	-6.5%	2.0%	u
Cc1nc(SCC(N)=O)c([N+](=O)[O-])[nH]1	-4.2%	i	2.1%	8.5%	i
Cc1ccc(-n2ncc3c(NNC(=O)Cc4ccccc4)ncnc32)cc1	-16.8%	i	23.1µM*	0.3%	u
CCC(=O)N1CCN(c2ccnc3cc(Cl)ccc23)CC1	-5.4%	i	2.5%	-16.0%	i
O=C(NCCOc1ccccc1Cl)c1cccc2c1C(=O)c1ccc(Cl)cc1S2(=O)=O	-4.2%	u	u	4.0%	i
O=c1[nH]c(CSc2nc3ccccc3[nH]2)nc2c1cnn2-c1ccccc1	5.8%	i	u	11.6µM*	10.3µM*
CCCc1c(-c2ccc(Cl)cc2)ncn1CCc1ccccc1OC	x	u	x	x	18.4µM*
COc1ccc2nc3c(cc2c1)c(NC(=O)c1cccs1)nn3CC(C)C	15.5%	u	u	u	u
COc1ccc(S(=O)(=O)Cc2ccc(C(=O)NC(C)C)o2)cc1	-2.9%	i	4.5%	-0.4%	i
NC(=O)C1CCN(CC(=O)Nc2ccccc2Sc2ccc(Cl)cc2)CC1	-5.9%	i	11.8%	-16.1%	i
CC(Oc1ccc(Cl)cc1)C(=O)N1CCCc2ccccc21 (stereo not drawn)	-7.6%	i	18.9%	-1.0%	i
Cc1nc([N+](=O)[O-])c(Br)n1Cc1ccc(Cl)c(Cl)c1	u	u	20.6µM*	u	u
O=C(c1ccc([N+](=O)[O-])s1)N1CCCc2ccccc21	6.51µM*	i	13.5%	u	u
CC(=O)c1c(C)[nH]c(C(=O)COC(=O)c2c(-c3ccccc3)noc2C)c1C	-4.5%	x	u	20.6µM*	x
Cc1cccc(N2CCN(C(=O)c3[nH]c(C(F)(F)F)nc3-c3ccccc3)CC2)c1C	x	2.31µM*	x	x	u
Cc1ccc(-n2ncc3c(N4CCC(C(N)=O)CC4)ncnc32)c(C)c1	-10.4%	i	0.4%	-4.6%	i
CCCn1c(CC)nc([N+](=O)[O-])c1S(=O)(=O)c1ccccc1	u	u	3.66µM*	u	i
C=CCn1c(=N)c(C(=O)NCCCOC)cc2c(=O)n3cccc(C)c3nc21	u	i	4.11µM*	-14.3%	i
